Shown are actives, neighbours in structure and some others; about 7.4% of the full set was active somewhere.
FLuc counter = qHTS profiling assay for firefly luciferase inhibitor/activator using purifed enzyme and Km concentrations of substrates (counterscreen for miR-21 project). Luciferin 4-monooxygenase (Photinus pyralis), P08659. purified FLuc, Km substrates, luminescence inhibition. Potency, µM (titrated, usually from 57.5 µM), for the others: at the highest dose activity change, negative = inhibition, most hits filed as inhibitors. 360,000 tested, 6.9% active;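 further: plate controls were vehicle for no effect and reference inhibitor for full effect; nearly all actives have a fitted effect of over 55% in size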
Target sequence (P08659 whole entry, looked up): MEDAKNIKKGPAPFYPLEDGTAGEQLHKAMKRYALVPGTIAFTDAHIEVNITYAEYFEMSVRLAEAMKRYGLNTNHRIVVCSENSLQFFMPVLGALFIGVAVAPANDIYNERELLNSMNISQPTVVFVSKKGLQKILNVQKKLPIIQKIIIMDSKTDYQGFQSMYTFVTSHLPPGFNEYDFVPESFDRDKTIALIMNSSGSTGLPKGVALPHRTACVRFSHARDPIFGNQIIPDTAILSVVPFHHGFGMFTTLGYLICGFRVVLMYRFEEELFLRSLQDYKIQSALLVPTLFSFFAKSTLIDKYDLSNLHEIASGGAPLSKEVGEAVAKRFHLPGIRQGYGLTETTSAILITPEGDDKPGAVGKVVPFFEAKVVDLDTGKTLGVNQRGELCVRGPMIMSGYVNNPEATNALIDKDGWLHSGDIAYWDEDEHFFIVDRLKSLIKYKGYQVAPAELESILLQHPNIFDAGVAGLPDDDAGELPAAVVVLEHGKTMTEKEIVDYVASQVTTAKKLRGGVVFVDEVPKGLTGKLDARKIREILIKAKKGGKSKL
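Purified P. pyralis luciferase, 10 nM final, with Km-level 10 uM D-luciferin and 10 uM ATP in 50 mM Tris acetate pH 7.5, 10 mM Mg acetate, 0.01% Tween-20, 0.05% BSA; 6-point qHTS titration about 60 µM downward; luminescence read.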
SMN2 splice up = qHTS Assay for Enhancers of SMN2 Splice Variant Expression. HEK293 SMN2-luciferase splicing reporter, luminescence, 30-36 h. AID 1458, 2008. Potency, µM (series often up to 46.1 µM), inactives show at the highest dose activity change, positive = activation, hits mostly activators. 210,000 tested, 2.8% active; further: % of control where 0% means no effect; nearly all actives have a fitted effect of over 55% in size
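HEK293 cells carry an SMN2 […]–luciferase reporter in which exon 7 inclusion puts luciferase in frame. Cells were plated 10-12 h before compound addition, then incubated 30-36 h at 37C. ONE-Glo luminescence was read; sodium butyrate at 4.5 mM final served as control.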
ELG1 genotoxic = qHTS screen for small molecules that induce genotoxicity in human embryonic kidney (HEK293T) cells expressing luciferase-tagged ELG1. HEK293T ELG1-luciferase reporter, luminescence, 16 h. Potency, µM (highest dose often 46 µM), inactives show at the top dose activity change, positive = activation, hits mostly activators. 330,000 tested, 1.3% active; further: % of control where 0% means no effect; nearly all actives have a fitted effect of over 60% in size
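Luminescence read-out: rising ELG1-luciferase signal, reflecting elevated ELG1 protein under genetic stress, flags genotoxic compounds. Cells were treated for 16 hr at 37 °C before ONE-Glo detection.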
Rab9 promoter act = qHTS Assay for Rab9 Promoter Activators | Huh7 Rab9 promoter-luciferase reporter, luminescence, 24 h | Potency, µM (top dose mostly 9.22 µM), without a hit: at the highest dose activation, negative = inhibition, actives largely listed as activators | 320,000 tested, 2.8% active; further: % of control where 0% means no effect; nearly all actives have a fitted effect of over 60% in size
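Steps: seed 1500 Huh7 Rab9-luc cells per well, rest 2 h at 37 °C; add compound in DMSO; incubate 24 h; add luciferase reagent, 10 min ambient; read luminescence.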
NPC1 prom act = qHTS Assay for NPC1 Promoter Activators. Potency, µM (series often up to 9.22 µM), without a hit: at the top dose activation, actives largely listed as activators. 320,000 tested, 2.4% active. AID 485313, 2010. Huh7 NPC1 promoter luciferase reporter, 24 h; further: % of control where 0% means no effect; nearly all actives have a fitted effect of over 60% in size
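Luminescence read-out of NPC1 promoter-driven luciferase in stably transfected Huh7 cells; compounds delivered in DMSO and left 24 h at 37C, 5% CO2, qHTS titration format.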
* marks the source's active call; other numbers are inactive results; ? = inconclusive; . = no result given; [ ] = dose if it differs, or a comment. The call rests on the fitted dose curve; in most records, active means well fitted curve in the direction sought with a large enough effect; inconclusive means small, poorly fitted or top-dose-only effect, or another doubt; inactive means no such curve, though single readings can be large; an effect the other way counts as inactive or inconclusive. Potency means the concentration at half of the fitted maximal effect.

SMILES	FLuc counter	SMN2 splice up	ELG1 genotoxic	Rab9 promoter act	NPC1 prom act
COC(=O)CSC(C(=O)Nc1ccc(C)c(C)c1)c1ccccc1 (stereo not drawn)	17µM*	9%	6%	10%	-5%
Cc1cc(OCC(=O)Nc2nnc(C3CC3)s2)ccc1[N+](=O)[O-]	6%	21%	12%	2%	-7%
CCOc1cc(N2CCOCC2)c(OCC)cc1NC(=O)c1cccc(S(=O)(=O)N2CCOCC2)c1	.	.	-3%	.	.
COc1cc(C(=O)Nc2nc3ccccc3[nH]2)ccc1OC(F)F	11µM*	.	?	2.8µM*	1.4µM*
COC(=O)c1cccc(NC(=O)c2cnoc2C)c1	24µM*	5%	9%	?	18%
Cc1ccccc1CNC(=O)Cn1c(=O)c2cccn2c2cccnc21	-6%	.	.	.	.
COc1cc(OC)c(NC(=O)N2CC=C(c3c[nH]c4ccccc34)CC2)cc1Cl	0%	.	.	.	.
N#CCCN/N=C(/Cc1nc2ccccc2[nH]1)c1cccc(Cl)c1	?	0.56µM*	0%	19%	11%
COc1cccc(NC(=O)CN(C)C(=O)c2ccccn2)c1	.	.	5%	.	.
Cn1ccsc1=NC(=O)c1ccc(=O)[nH]c1	-1%	.	2%	-3%	2%
COC(=O)C1=C(C)NC(=O)/C1=C\c1cc(C)n(-c2cc(C)cc(C)c2)c1C	-13%	-14%	-4%	-1%	1%
Fc1ccc(-c2nc3ccncc3[nH]2)cc1	?	10%	6%	20%	23%
Cn1c(=O)cc(OCCCC(=O)Nc2ccccn2)c2ccccc21	2%	21%	21µM*	-7%	-5%
COc1ccc(CSc2nnc(-c3ccncc3)n2C)cc1F	1%	.	3%	10%	1%
O=C(COCc1cc(-c2cccs2)on1)NCc1ccc(F)cc1	-4%	.	.	.	.
O=[N+]([O-])c1cccc(S(=O)(=O)Nc2ccc(-c3ccc(N4CCOCC4)nn3)cc2)c1	21µM*	.	-1%	1%	1%
C/C(=N\Nc1ccc(F)cc1F)c1cccs1	19µM*	-3%	?	23%	6%
O=C(Nc1cccc(-c2nn[nH]n2)c1)c1ccc(Br)s1	12µM*	.	-1%	27%	1%
O=C(Nc1ccc2oc(-c3cccnc3)nc2c1)c1cccnc1	?	-10%	3%	17%	12%
COc1cccc(CC(=O)Nc2ccc3nc(N4CCC(C)CC4)cc(C)c3c2)c1	-13%	-18%	.	.	.
CCNC(=O)CN(Cc1ccccc1)S(=O)(=O)c1ccccc1	8%	0%	23µM*	0%	0%
COc1ccc(-n2nc(C(=O)NCC(=O)N3CCN(C)CC3)c3ccccc3c2=O)cc1OC	?	-5%	1%	1%	3%
COc1cc(NS(=O)(=O)c2ccc3c(c2)CC(C)N3C(=O)C2CCC2)cc(OC)c1OC (stereo not drawn)	-16%	.	.	.	.
COc1ccc(NS(=O)(=O)c2cccc(NC(=O)c3cnccn3)c2)cc1Br	-3%	-20%	-8%	-10%	-5%
Oc1ccc(Cl)cc1-c1cc(-c2ccccc2)n[nH]1	?	16%	12%	-4%	-7%
SMILES	FLuc counter	SMN2 splice up	ELG1 genotoxic	Rab9 promoter act	NPC1 prom act
COc1ccccc1OCC(=O)NCCC1=CCCCC1	2%	12%	0%	-5%	-2%
O=C(Cn1nnc(-c2ccc3c(c2)OCO3)n1)Nc1ccccc1C(=O)O	15µM*	.	?	27%	?
CC(=O)c1cccc(NC(=O)c2ccc3c(Cl)c4c(nc3c2)CCCC4)c1	?	-5%	0%	13%	5%
Cc1ccccc1C(=O)Nc1ccccn1	-13%	-19%	.	.	.
COc1cc(OC)cc(C(=O)Nc2ccc3c(c2)OCCO3)c1	3µM*	10µM*	?	3.2µM*	4µM*
O=C(c1ccc2c(c1)OCO2)N1CCc2ccccc2C1	21µM*	?	?	24%	?
O=C(c1ccccc1)C(O)C(c1ccccc1)N1CCOCC1 (stereo not drawn)	0%	.	-5%	-5%	-2%
COC(=O)c1ccccc1NC(=O)c1c(O)c2c([nH]c1=O)CCCC2	21µM*	9%	2%	3%	4%
COc1cc(C(=O)Oc2ccccc2/C=N/NC(=O)c2ccc(Cl)cc2)cc(OC)c1OC	6.7µM*	-101%	?	-24%	0%
COc1ccc2ccccc2c1/C=N/NC(=O)c1ccccc1F	21µM*	.	0%	-2%	2%
COc1ccc(C2=CC(=O)C[C@H](c3ccc(Cl)cc3)C2)cn1	1%	.	-1%	-12%	-2%
COc1ccc(/C=N/NC(=O)CCSc2nc3ccccc3s2)cc1OC	21µM*	18%	-1%	-6%	-2%
Cc1nc2ccc(NC(=O)c3cnc(Cl)c(Cl)c3)cc2s1	?	.	10%	2%	20%
CCN1c2ccccc2-c2nc(SCC(=O)NCc3ccc(C)cc3)ncc2S1(=O)=O	6%	.	.	.	.
N/C(=N\OC(=O)C1CCCCC1)c1ccccn1	2.4µM*	12%	?	19%	25%
COc1cc(/C=N/N=C(N)N)ccc1OCc1ccc(Cl)cc1	3µM*	21%	9.2µM*	?	?
Cc1cccc(N=Nc2ccc(O)c3ncccc23)c1	11µM*	-51%	12µM*	-3%	13%
Cc1ccc(C(=O)Nc2cc(C)c(OCC(=O)N3CCOCC3)c(C)c2)cc1	0.67µM*	11µM*	?	2.8µM*	?
COc1cc(/C=N/n2cnc3c(sc4nc(C)cc(C)c43)c2=O)ccc1O	-14%	.	6%	1%	-3%
Clc1ccc(CN2CCC(CNc3ncnc4onc(-c5ccc(Cl)cc5)c34)CC2)cc1	1%	-24%	.	.	.
Cc1ccc(C(=O)O/N=C/C2=C(Cl)c3ccccc3CC2)cc1	24µM*	-18%	0%	1%	-3%
Cc1ccc(OCCCn2c(CO)nc3ccccc32)cc1	-2%[2.3 µM]	?	10%	?	18%
Cc1cc(F)ccc1NC(=O)c1c(C)oc2c1C1=NCCN1C=N2	-4%	.	.	.	.
Cc1cc(C)c(C#N)c(SCc2nc3ccccc3[nH]2)n1	?	10µM*	23µM*	?	17%
c1ccc(C2CCCN(Cc3nc(CC4CC4)no3)CC2)cc1 (stereo not drawn)	24µM*	5%	12%	24%	11%
Cc1cc(Cl)ccc1Nc1ncccc1C(N)=O	15µM*	8.9µM*	?	?	26%

Bioassay records deposited in PubChem by National Center for Advancing Translational Sciences (NCATS).
